This note sets out measurements from ChEMBL document CHEMBL1961873, “Compounds: GSK PKIS; Assays: Nanosyn kinase panel” (2012).

Experiment [1] concerns the target Mast/stem cell growth factor receptor Kit (Homo sapiens) (UniProt P10721). The conditions noted are these: at 1 µM.
In experiment [2] the test system is Mast/stem cell growth factor receptor Kit (Homo sapiens), P10721 [D816V]. The conditions noted are these: at 0.1 µM.
Experiment [3] has the same test system. The following applies: at 1 µM.
The test system of experiment [4] is Mast/stem cell growth factor receptor Kit (Homo sapiens), P10721 [T670I]. The following applies: at 0.1 µM.
Mast/stem cell growth factor receptor Kit (Homo sapiens), P10721 [T670I], sequence (P10721 whole entry T670I): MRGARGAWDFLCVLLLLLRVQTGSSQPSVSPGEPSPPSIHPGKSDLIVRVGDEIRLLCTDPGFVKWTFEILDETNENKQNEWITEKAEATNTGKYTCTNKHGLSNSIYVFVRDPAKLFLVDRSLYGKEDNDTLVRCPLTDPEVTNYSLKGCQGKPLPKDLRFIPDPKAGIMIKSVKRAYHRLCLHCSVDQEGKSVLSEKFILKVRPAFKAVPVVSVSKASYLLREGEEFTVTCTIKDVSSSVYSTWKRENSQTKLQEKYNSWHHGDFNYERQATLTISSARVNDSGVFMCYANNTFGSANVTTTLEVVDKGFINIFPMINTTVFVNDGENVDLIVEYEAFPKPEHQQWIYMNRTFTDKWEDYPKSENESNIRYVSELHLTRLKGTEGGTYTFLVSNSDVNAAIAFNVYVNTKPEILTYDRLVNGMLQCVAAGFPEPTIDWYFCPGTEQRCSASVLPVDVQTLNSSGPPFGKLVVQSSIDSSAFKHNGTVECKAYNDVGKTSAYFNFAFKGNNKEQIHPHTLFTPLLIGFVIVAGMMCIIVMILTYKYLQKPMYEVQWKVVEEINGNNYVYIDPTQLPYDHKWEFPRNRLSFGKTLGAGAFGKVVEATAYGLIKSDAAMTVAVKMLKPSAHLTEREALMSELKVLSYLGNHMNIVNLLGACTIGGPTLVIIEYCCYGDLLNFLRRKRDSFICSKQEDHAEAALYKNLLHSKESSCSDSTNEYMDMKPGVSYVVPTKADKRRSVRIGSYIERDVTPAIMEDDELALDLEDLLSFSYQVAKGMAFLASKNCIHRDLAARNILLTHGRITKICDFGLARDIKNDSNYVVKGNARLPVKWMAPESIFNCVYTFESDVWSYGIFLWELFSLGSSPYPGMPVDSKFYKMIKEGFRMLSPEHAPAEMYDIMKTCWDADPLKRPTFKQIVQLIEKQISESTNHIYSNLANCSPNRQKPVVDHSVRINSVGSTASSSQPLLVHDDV
Experiment [5] shares this test system. The following applies: at 1 µM.
Experiment [6] relates to Mast/stem cell growth factor receptor Kit (Homo sapiens), P10721 [V560G]. The conditions noted are these: at 0.1 µM.
Mast/stem cell growth factor receptor Kit (Homo sapiens), P10721 [V560G], sequence (P10721 whole entry V560G): as the sequence (P10721 whole entry T670I) above, with V560G, I670T counted along it
The test system is the same in experiment [7]. The conditions noted are these: at 1 µM.
Experiment [8] deals with Tyrosine-protein kinase Lck (Homo sapiens) (UniProt P06239). The conditions noted are these: at 0.1 µM.
Tyrosine-protein kinase Lck (Homo sapiens), sequence (P06239 2-509 limits assumed): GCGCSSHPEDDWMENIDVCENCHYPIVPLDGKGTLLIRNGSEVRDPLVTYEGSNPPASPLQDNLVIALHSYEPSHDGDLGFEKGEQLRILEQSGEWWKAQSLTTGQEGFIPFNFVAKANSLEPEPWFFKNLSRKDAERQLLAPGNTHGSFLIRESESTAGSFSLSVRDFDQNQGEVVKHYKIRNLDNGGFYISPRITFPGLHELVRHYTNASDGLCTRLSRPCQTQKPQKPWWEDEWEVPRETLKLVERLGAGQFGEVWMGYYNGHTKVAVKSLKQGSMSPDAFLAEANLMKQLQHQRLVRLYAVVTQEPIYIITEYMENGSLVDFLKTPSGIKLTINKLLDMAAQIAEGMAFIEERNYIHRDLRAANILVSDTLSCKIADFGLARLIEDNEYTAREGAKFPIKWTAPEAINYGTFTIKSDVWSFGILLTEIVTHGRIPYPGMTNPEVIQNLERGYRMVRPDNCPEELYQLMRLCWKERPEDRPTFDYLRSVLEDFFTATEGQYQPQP
Experiment [9] shares this target. The following applies: at 1 µM.
The target in experiment [10] is Leukocyte tyrosine kinase receptor (Homo sapiens) (UniProt P29376). The conditions noted are these: at 0.1 µM.
Leukocyte tyrosine kinase receptor (Homo sapiens), sequence (P29376 whole entry): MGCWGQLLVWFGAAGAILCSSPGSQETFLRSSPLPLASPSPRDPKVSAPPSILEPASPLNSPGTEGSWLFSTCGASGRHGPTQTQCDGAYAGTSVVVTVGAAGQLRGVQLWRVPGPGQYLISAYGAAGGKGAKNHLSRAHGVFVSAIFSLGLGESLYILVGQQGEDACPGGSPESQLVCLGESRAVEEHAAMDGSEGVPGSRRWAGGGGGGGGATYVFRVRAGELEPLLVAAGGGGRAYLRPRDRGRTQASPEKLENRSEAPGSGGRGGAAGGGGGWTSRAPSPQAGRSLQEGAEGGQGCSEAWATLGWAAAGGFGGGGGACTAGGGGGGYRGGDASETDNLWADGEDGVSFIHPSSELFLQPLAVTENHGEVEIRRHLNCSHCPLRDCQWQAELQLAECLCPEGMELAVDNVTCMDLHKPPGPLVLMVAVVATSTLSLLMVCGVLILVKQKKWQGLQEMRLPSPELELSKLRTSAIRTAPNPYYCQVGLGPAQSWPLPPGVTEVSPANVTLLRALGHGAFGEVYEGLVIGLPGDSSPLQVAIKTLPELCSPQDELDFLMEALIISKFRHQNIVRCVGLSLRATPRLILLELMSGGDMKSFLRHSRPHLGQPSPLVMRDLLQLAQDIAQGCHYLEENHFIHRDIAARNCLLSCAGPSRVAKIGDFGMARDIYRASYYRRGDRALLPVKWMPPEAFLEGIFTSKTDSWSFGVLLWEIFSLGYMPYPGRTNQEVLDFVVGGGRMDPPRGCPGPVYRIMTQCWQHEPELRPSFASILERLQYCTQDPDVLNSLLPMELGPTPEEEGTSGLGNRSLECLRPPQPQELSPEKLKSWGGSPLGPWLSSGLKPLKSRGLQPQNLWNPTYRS
The target is the same in experiment [11]. The conditions noted are these: at 1 µM.
In experiment [12] the target is Tyrosine-protein kinase Lyn (Homo sapiens) (UniProt P07948). The conditions noted are these: at 0.1 µM.
Tyrosine-protein kinase Lyn (Homo sapiens), sequence (P07948 2-512 limits assumed): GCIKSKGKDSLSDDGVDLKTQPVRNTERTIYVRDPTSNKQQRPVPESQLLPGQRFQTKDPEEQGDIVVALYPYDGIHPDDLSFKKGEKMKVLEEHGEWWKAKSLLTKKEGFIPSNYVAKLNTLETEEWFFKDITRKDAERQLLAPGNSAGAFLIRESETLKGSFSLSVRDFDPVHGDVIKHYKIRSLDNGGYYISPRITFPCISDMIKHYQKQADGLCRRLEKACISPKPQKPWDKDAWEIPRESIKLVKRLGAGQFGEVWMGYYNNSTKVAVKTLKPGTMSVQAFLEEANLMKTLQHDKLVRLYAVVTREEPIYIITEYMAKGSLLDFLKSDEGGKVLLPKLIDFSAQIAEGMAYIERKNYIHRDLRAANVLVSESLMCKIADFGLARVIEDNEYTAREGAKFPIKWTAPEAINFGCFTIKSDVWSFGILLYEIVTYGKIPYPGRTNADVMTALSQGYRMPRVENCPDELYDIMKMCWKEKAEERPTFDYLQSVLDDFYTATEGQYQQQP
Experiment [13] has the same target. The following applies: at 1 µM.
For experiment [14] the target is unchanged. The following applies: at 0.1 µM. The source holds these as a separate data set.
Experiment [15] has the same target. The conditions noted are these: at 1 µM. This is another data set of the same source.
The target of experiment [16] is T1, Tyrosine-protein kinase Mer (Homo sapiens) (UniProt Q12866).
T1 sequence (whole entry): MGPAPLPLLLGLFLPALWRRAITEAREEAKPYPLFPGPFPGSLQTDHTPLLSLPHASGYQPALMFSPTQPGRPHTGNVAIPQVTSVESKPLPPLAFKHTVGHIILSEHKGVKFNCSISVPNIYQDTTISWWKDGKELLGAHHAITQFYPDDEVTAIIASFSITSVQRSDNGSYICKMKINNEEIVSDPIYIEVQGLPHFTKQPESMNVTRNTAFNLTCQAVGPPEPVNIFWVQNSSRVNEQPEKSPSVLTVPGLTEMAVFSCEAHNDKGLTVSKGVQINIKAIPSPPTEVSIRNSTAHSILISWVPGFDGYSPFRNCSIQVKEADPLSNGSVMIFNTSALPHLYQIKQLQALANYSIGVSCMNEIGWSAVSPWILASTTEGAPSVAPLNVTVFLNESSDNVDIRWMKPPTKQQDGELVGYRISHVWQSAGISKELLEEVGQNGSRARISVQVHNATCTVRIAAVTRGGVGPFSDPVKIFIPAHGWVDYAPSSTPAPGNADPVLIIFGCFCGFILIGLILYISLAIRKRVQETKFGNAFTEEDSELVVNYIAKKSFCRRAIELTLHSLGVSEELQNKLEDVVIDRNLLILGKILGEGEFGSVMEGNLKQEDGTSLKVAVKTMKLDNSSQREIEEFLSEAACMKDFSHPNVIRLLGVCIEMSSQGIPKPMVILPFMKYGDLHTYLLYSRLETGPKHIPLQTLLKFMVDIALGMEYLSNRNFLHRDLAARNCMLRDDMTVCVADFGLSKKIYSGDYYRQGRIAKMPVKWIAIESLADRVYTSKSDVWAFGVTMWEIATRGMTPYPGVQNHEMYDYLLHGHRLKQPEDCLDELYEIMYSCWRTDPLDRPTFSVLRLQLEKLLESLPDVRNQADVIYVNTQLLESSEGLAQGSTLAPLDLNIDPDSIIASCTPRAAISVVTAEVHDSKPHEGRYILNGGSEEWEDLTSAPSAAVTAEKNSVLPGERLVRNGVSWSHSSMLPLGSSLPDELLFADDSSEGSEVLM
The conditions noted are these: at 0.1 µM.

The target in experiment [17] is T1, Tyrosine-protein kinase Mer (Homo sapiens). The following applies: at 1 µM.
The target in experiment [18] is Hepatocyte growth factor receptor (Homo sapiens) (UniProt P08581). The following applies: at 0.1 µM.
Hepatocyte growth factor receptor (Homo sapiens), sequence (P08581 whole entry): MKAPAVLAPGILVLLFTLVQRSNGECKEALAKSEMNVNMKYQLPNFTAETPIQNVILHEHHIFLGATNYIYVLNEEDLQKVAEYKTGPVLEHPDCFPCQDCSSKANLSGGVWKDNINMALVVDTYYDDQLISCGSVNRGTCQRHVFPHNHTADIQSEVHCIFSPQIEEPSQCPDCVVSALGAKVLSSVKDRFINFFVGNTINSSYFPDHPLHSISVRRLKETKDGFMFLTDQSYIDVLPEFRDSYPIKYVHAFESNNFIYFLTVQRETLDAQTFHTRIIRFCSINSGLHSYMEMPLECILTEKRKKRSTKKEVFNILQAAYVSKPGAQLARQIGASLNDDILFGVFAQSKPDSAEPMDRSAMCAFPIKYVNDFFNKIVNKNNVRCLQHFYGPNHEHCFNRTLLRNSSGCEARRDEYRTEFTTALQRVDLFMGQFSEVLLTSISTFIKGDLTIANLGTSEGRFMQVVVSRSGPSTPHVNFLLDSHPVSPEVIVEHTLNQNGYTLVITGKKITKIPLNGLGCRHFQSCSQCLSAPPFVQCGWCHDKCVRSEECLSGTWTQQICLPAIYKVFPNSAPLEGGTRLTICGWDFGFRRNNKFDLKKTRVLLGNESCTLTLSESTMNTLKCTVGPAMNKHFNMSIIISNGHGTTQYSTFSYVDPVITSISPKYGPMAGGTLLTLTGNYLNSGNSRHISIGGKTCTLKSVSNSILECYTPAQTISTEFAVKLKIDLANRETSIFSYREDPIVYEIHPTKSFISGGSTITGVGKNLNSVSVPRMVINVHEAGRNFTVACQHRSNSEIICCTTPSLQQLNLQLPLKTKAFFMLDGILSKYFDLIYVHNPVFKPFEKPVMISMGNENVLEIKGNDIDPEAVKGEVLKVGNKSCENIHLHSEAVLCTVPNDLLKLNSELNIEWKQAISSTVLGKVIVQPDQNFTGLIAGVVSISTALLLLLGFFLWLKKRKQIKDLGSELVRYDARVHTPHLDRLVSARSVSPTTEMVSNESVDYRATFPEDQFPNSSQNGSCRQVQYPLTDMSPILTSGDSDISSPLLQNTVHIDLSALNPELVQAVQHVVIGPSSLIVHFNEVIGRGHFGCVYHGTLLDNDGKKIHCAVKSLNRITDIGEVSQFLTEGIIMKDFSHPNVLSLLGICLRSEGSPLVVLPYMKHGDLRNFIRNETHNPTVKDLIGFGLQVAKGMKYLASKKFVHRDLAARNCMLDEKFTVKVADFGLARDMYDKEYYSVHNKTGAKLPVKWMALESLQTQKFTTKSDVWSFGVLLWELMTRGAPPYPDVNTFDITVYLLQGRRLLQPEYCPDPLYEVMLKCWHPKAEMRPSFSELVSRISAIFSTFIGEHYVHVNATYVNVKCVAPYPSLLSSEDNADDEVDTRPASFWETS
Experiment [19] shares this target. The following applies: at 1 µM.
Experiment [20] addresses T2, Muscle, skeletal receptor tyrosine-protein kinase (Homo sapiens) (UniProt O15146).
T2 sequence (whole entry): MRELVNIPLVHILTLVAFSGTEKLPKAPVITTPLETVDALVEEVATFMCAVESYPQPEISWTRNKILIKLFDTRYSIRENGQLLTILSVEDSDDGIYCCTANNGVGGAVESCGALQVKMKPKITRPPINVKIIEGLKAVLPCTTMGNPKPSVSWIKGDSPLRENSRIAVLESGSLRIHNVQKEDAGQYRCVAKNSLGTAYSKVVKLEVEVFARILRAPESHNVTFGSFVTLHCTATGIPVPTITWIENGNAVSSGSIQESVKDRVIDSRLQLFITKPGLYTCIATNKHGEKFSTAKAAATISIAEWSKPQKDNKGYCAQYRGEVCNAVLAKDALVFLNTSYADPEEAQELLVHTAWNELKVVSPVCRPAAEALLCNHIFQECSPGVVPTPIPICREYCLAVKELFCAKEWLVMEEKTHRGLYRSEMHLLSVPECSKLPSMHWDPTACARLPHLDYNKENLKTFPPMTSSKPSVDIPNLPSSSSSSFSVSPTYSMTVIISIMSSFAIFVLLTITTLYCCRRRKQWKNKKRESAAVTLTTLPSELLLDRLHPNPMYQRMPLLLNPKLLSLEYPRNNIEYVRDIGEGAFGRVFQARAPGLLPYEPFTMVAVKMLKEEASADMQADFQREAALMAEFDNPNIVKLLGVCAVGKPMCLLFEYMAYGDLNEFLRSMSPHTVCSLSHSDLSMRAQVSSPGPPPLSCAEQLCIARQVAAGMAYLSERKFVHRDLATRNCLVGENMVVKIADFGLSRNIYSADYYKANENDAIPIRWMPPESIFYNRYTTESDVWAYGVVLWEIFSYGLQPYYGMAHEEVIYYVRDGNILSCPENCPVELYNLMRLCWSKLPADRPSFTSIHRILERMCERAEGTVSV
The conditions noted are these: at 0.1 µM.

Mast/stem cell growth factor receptor Kit (Homo sapiens), sequence (P10721 whole entry): as the sequence (P10721 whole entry T670I) above, with I670T counted along it
Mast/stem cell growth factor receptor Kit (Homo sapiens), P10721 [D816V], sequence (P10721 whole entry D816V): as the sequence (P10721 whole entry T670I) above, with I670T, D816V counted along it

As to `O=C(NCC1CC1)c1ccc(-c2cccc(C(=O)NC3CC3)c2)cc1`, the inhibition in experiment [1] was 3.45%; in experiment [2] it was 2.24%; in experiment [3], -0.44%; in experiment [4], 3.77%; in experiment [5], -2.45%; in [6] it was 3.49%. In addition, the inhibition in [7] is 5.84%; in experiment [8], 1.74%; in experiment [9], 4.51%; in experiment [10], 1.6%; in experiment [11], -0.6%; in experiment [12] it was 0.78%. The inhibition in experiment [13] is 1.7%; in [14], 0.33%; in experiment [15], 2.4%; in experiment [16], 0.92%; in [17], 3.13%; in experiment [18], 5.94%. Besides, the inhibition in experiment [19] was -2.79%; in [20], 6.72%.
As to `C[C@@H](Oc1cc(-n2cnc3ccc(OCC4CCN(C)CC4)cc32)sc1C(N)=O)c1ccccc1Cl`, the inhibition is 8.33% in experiment [1]; 5.13% in experiment [2]; 8.23% in experiment [3]; 0.47% in [4]; 5.37% in [5]; -4.48% in [6]. In addition, the inhibition was determined as 0.38% in experiment [7]; 7.42% in experiment [8]; 29.8% in [9]; 4.38% in experiment [10]; 10.3% in experiment [11]; 5.95% in experiment [12]. Also, the inhibition amounted to 17.7% in [13]; 4.21% in experiment [14]; 13.8% in experiment [15]; 1.86% in experiment [16]; 5.73% in experiment [17]; 2.19% in experiment [18]. Further, the values for the inhibition in [19] and in experiment [20] were 9.62% and 41.5%, respectively.
For the molecule `Cc1ccc(C(=O)NC2CCC2)cc1-c1ccc(C(=O)NCC2CC2)cc1`, the inhibition in experiment [1] is 2.43%; in experiment [2], 1.7%; in experiment [3], 1.73%; in experiment [4] it was 2.13%; in experiment [5], -0.64%; in experiment [6], -2.14%. For the same molecule, the inhibition came out at 2.11% in experiment [7]; 1.6% in [8]; 2.51% in experiment [9]; 2.34% in experiment [10]; 2.04% in experiment [11]; 3.48% in experiment [12]. Besides, the inhibition in experiment [13] came to 2.47%; in [14], 2.55%; in experiment [15], 1.61%; in experiment [16] it was 2.37%; in experiment [17] it was 6.88%; in experiment [18] it was 3.95%. The inhibition in experiment [19] was 6.08%; in experiment [20] it was 2.41%.
Consider `Nc1nccc(-c2c(-c3ccc(F)cc3)ncn2C2CCC(O)CC2)n1` (stereo not given), for which the inhibition in experiment [1] was 17.1%; in [2], -2.57%; in experiment [3], 1.44%; in [4] it was -0.22%; in experiment [5], -0.69%; in experiment [6], 1.44%. Besides, the inhibition was 5.14% in experiment [7]; 3.6% in [8]; 29.2% in [9]; -1.37% in experiment [10]; 0.8% in [11]; 3.13% in experiment [12]. Also, the inhibition in experiment [13] came out at 23.6%; in experiment [14] it was 1.4%; in [15], 18%; in experiment [16], 1.22%; in [17], 7.13%; in experiment [18], 0.14%. Also, the inhibition was determined as 3.65% in experiment [19] and 0.79% in [20].
On to `FC(F)(F)c1cccc(Nc2nccc(-c3cnn4nc(-c5ccccc5)ccc34)n2)c1`, for which the inhibition in [1] is 37.3%; in [2] it was 1.06%; in experiment [3], 0.54%; in experiment [4], 1.8%; in experiment [5] it was 5.77%; in experiment [6], -2.09%. Besides, the inhibition came to 1.67% in experiment [7]; 1.68% in experiment [8]; 2.24% in experiment [9]; 0.59% in experiment [10]; 0.52% in [11]; 0.75% in experiment [12]. The inhibition in experiment [13] is 3.22%; in [14] it was 0.52%; in experiment [15], 2.95%; in [16], -0.58%; in experiment [17], 0.62%; in [18], -0.38%. In addition, the inhibition in [19] amounted to 0.28%; in experiment [20], 1.03%.
